Test results: PubChem BioAssay AID1159580 (chemical genetic matrix, 2015)
Where “and” joins values, the source holds several entries; their conditions need not be identical. Equal entries are not always repeated. Hit rate of the full screen: of about 5,500 compounds, about 2,000 (36%) were called active. About 18% were inconclusive and are not listed. No stated cut-off is given here; in the data, active means normalized growth mostly below about 0.91 (no sharp cut-off); inconclusive means no clear call, values can overlap the other calls; inactive means mostly above about 0.92. This is one part of the list.

Test: chemical genetic growth profiling, strain panel (AID 1159580);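 further: tested at 20 µM; growth read once vehicle control cultures reached saturation at 30 °C; 1 = growth at the plate median or of vehicle wells; lower values mean less growth of the strain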
Conditions: growth OD

Measured: normalized growth

CN(C)C(=O)Oc1ccc[n+](C)c1
inactive: S. cerevisiae deletion strains, locus YJR075W, strain HOC1, hits give low values 1 | S. cerevisiae deletion strains, locus YKL009W, strain mrt4, hits give low values 1.01 | S. cerevisiae deletion strains, locus YKL068W, hits give low values 1.02 | S. cerevisiae deletion strains, locus YKL085W, strain MDH1 (second series), hits give low values 1.01 | S. cerevisiae deletion strains, locus YKL085W, strain MDH1, hits give low values 1.01 | S. cerevisiae deletion strains, locus YKL160W, strain elf1, hits give low values 1 | S. cerevisiae deletion strains, locus YKL190W, strain CNB1, hits give low values 1.02 | S. cerevisiae deletion strains, locus YKR001C, strain vps1, hits give low values 1.01 | S. cerevisiae deletion strains, locus YKR026C, strain gcn3, hits give low values 1.01 | S. cerevisiae deletion strains, locus YKR091W, strain srl3, hits give low values 0.997 | S. cerevisiae deletion strains, locus YLL001W, strain dnm1, hits give low values 0.996 | S. cerevisiae deletion strains, locus YLL026W, hits give low values 0.999 | S. cerevisiae deletion strains, locus YLL041C, strain sdh2, hits give low values 1 | S. cerevisiae deletion strains, locus YLR027C, strain aat2, hits give low values 0.999 | S. cerevisiae deletion strains, locus YLR039C, strain RIC1, hits give low values 1.05 | S. cerevisiae deletion strains, locus YLR058C, strain SHM2, hits give low values 1.03 | S. cerevisiae deletion strains, locus YLR102C, strain apc9, hits give low values 1.01 | S. cerevisiae deletion strains, locus YLR113W, strain HOG1, hits give low values 1.05 | S. cerevisiae deletion strains, locus YLR221C, strain rsa3, hits give low values 0.997 | S. cerevisiae deletion strains, locus YLR258W, strain gsy2, hits give low values 1 | S. cerevisiae deletion strains, locus YLR262C, strain YPT6 (second series), hits give low values 1.01 | S. cerevisiae deletion strains, locus YLR262C, strain YPT6, hits give low values 1.06 | S. cerevisiae deletion strains, locus YLR268W, strain sec22, hits give low values 1.01 | S. cerevisiae deletion strains, locus YLR320W, strain mms22, hits give low values 1.01 | S. cerevisiae deletion strains, locus YLR330W, strain CHS5, hits give low values 1.01 | S. cerevisiae deletion strains, locus YLR342W, strain FKS1 (second series), hits give low values 1.06 | S. cerevisiae deletion strains, locus YLR342W, strain FKS1, hits give low values 1.01 | S. cerevisiae deletion strains, locus YLR357W, strain rsc2, hits give low values 1 | S. cerevisiae deletion strains, locus YLR370C, strain arc18, hits give low values 1.01 | S. cerevisiae deletion strains, locus YLR371W, strain rom2, hits give low values 1.01 | S. cerevisiae deletion strains, locus YLR384C, strain iki3, hits give low values 1.01 | S. cerevisiae deletion strains, locus YLR418C, strain cdc73, hits give low values 1.03 | S. cerevisiae deletion strains, locus YML016C, strain PPZ1, hits give low values 1.01 | S. cerevisiae deletion strains, locus YML032C, strain rad52, hits give low values 1.01 | S. cerevisiae deletion strains, locus YML120C, strain ndi1, hits give low values 1 | S. cerevisiae deletion strains, locus YML124C, strain tub3, hits give low values 1.04 | S. cerevisiae deletion strains, locus YMR058W, strain fet3, hits give low values 0.994 | S. cerevisiae deletion strains, locus YMR078C, strain ctf18, hits give low values 1.01 | S. cerevisiae deletion strains, locus YMR125W, strain sto1, hits give low values 1 | S. cerevisiae deletion strains, locus YMR129W, hits give low values 1 | S. cerevisiae deletion strains, locus YMR205C, strain PFK2, hits give low values 1.02 | S. cerevisiae deletion strains, locus YMR223W, strain ubp8, hits give low values 1.05 | S. cerevisiae deletion strains, locus YMR231W, strain pep5, hits give low values 1 | S. cerevisiae deletion strains, locus YMR263W, strain SAP30, hits give low values 1.01 | S. cerevisiae deletion strains, locus YMR307W, strain GAS1, hits give low values 1.04 | S. cerevisiae deletion strains, locus YNL067W, strain RPL9B, hits give low values 1.01 | S. cerevisiae deletion strains, locus YNL071W, strain lat1, hits give low values 1 | S. cerevisiae deletion strains, locus YNL153C, strain GIM3, hits give low values 0.986 | S. cerevisiae deletion strains, locus YNL175C, strain NOP13, hits give low values 0.972 | S. cerevisiae deletion strains, locus YNL183C, strain NPR1, hits give low values 0.981 | S. cerevisiae deletion strains, locus YNL197C, strain WHI3, hits give low values 0.961 | S. cerevisiae deletion strains, locus YNL209W, strain ssb2, hits give low values 1 | S. cerevisiae deletion strains, locus YNL224C, strain SQS1, hits give low values 0.982 | S. cerevisiae deletion strains, locus YNL233W, strain BNI4, hits give low values 1 | S. cerevisiae deletion strains, locus YNL248C, strain rpa49, hits give low values 0.996 | S. cerevisiae deletion strains, locus YNL250W, strain rad50, hits give low values 1.02 | S. cerevisiae deletion strains, locus YNL271C, strain bni1, hits give low values 1.02 | S. cerevisiae deletion strains, locus YNL298W, strain CLA4, hits give low values 1.02 | S. cerevisiae deletion strains, locus YNL307C, strain MCK1, hits give low values 1.02 | S. cerevisiae deletion strains, locus YNL322C, strain KRE1 (second series), hits give low values 1 | S. cerevisiae deletion strains, locus YNR049C, strain mso1, hits give low values 1 | S. cerevisiae deletion strains, locus YNR052C, strain pop2, hits give low values 1.02 | S. cerevisiae deletion strains, locus YOL006C, strain TOP1, hits give low values 0.966 | S. cerevisiae deletion strains, locus YOL012C, strain htz1 0.894 | S. cerevisiae deletion strains, locus YOL147C, strain pex11, hits give low values 1.02 | S. cerevisiae deletion strains, locus YOR001W, strain rrp6, hits give low values 0.985 | S. cerevisiae deletion strains, locus YOR061W, strain CKA2, hits give low values 1.02 | S. cerevisiae deletion strains, locus YOR069W, strain VPS5, hits give low values 1.02 | S. cerevisiae deletion strains, locus YOR070C, strain gyp1, hits give low values 1 | S. cerevisiae deletion strains, locus YOR080W, strain dia2, hits give low values 1.03 | S. cerevisiae deletion strains, locus YOR083W, strain WHI5 (second series), hits give low values 0.968 | S. cerevisiae deletion strains, locus YOR083W, strain WHI5, hits give low values 0.999 | S. cerevisiae deletion strains, locus YOR106W, strain vam3, hits give low values 1 | S. cerevisiae deletion strains, locus YOR136W, strain idh2, hits give low values 1.02 | S. cerevisiae deletion strains, locus YOR144C, strain elg1, hits give low values 1.01 | S. cerevisiae deletion strains, locus YOR184W, strain ser1, hits give low values 1.01 | S. cerevisiae deletion strains, locus YOR231W, strain MKK1, hits give low values 1.03 | S. cerevisiae deletion strains, locus YOR265W, strain rbl2, hits give low values 1.01 | S. cerevisiae deletion strains, locus YOR270C, strain vph1, hits give low values 0.993 | S. cerevisiae deletion strains, locus YOR290C, strain snf2, hits give low values 1 | S. cerevisiae deletion strains, locus YOR316C, strain cot1, hits give low values 1.02 | S. cerevisiae deletion strains, locus YPL051W, strain arl3, hits give low values 1 | S. cerevisiae deletion strains, locus YPL055C, strain LGE1, hits give low values 1 and 1.04 | S. cerevisiae deletion strains, locus YPL078C, strain atp4, hits give low values 0.999 | S. cerevisiae deletion strains, locus YPL106C, strain sse1, hits give low values 1.01 | S. cerevisiae deletion strains, locus YPL240C, strain hsp82, hits give low values 1 | S. cerevisiae deletion strains, locus YPL241C, strain CIN2, hits give low values 0.991 | S. cerevisiae deletion strains, locus YPL256C, strain CLN2, hits give low values 1 | S. cerevisiae deletion strains, locus YPR119W, strain clb2, hits give low values 1.01 | S. cerevisiae deletion strains, locus YPR141C, strain kar3, hits give low values 1.02 | S. cerevisiae deletion strains, locus YPR163C, strain tif3, hits give low values 1.02 | S. cerevisiae deletion strains, locus YPR167C, strain met16, hits give low values 1.01 | S. cerevisiae deletion strains, strain wtn01, hits give low values 1.01 | S. cerevisiae strains, strain wild type, hits give low values 1.02
